Laboratory results from PubChem BioAssay (NCATS).
Values without a mark were called inactive. Records with an inconclusive call do not appear. Where a call stands in place of a potency, no number is given. Calls of active or inactive are those of the source. Calls come from the whole dose curve; as a rule, active = well fitted curve in the direction sought with a large enough effect; inconclusive = small, poorly fitted or top-dose-only effect, or another doubt; inactive = no such curve, though single readings can be large; an effect the other way counts as inactive or inconclusive. Where a SMILES comes first, the peptide text is derived from it. The star is where a group is joined. AFC = O=c1cc(C(F)(F)F)c2ccc(N*)cc2o1

Columns and labels:
[1] = target: Glutathione peroxidase 1 (Homo sapiens) (UniProt P07203); test: Primary qHTS Assay for Inhibitors of Recombinant Selenoprotein Glutathione Peroxidase 1 (GPX1) (AID 1845191); note: nearly all actives have a fitted effect of over 65% in size; note: potency is the fitted concentration of half-maximal effect
In short: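 NADPH consumption tracked by fluorescence at 340/450 nm between t=0 and t=15 min, room temperature. Final mix: 10 nM GPX1, 100 nM glutathione reductase, 1 mM GSH, 0.5 mM NADPH, 0.5 mM cumene hydroperoxide, 0.01% BSA; 30 min compound–enzyme preincubation.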

[2] = target: Phospholipid hydroperoxide glutathione peroxidase GPX4 (Homo sapiens) (UniProt P36969); test: Primary qHTS Assay for Inhibitors of Recombinant Selenoprotein Glutathione Peroxidase 4 (GPX4) (AID 1845192); note: nearly all actives have a fitted effect of over 65% in size; note: potency is the fitted concentration of half-maximal effect; for activity change, negative = inhibition: series mostly up to about 50 µM
In short: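 NADPH consumption followed by fluorescence at 340/450 nm, t=0 and after 15 min at room temperature. Reaction started with cumene hydroperoxide (0.5 mM final) after 30 min compound–GPX4 preincubation; final 200 nM GPX4, 100 nM GR, 1 mM GSH, 0.5 mM NADPH.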

[3] = target: Luciferin 4-monooxygenase (Photinus pyralis) (UniProt P08659); test: Primary firefly luciferase (FLuc) qHTS assay for identification of artifact compounds. (AID 1845220); note: nearly all actives have a fitted effect of over 60% in size; for activity change, negative = inhibition: series mostly up to about 54 µM
In short: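 Cell-free, 1536-well qHTS. Buffer pH 7.6 with 0.01% Tween-20 and 0.05% BSA; 10 uM D-luciferin, 10 uM ATP; 10 nM P. pyralis luciferase; luminescence after 5 min.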

[4] = Primary fluorescence-based thiol-reactive (MSTI) qHTS assay for identification of artifact compounds. (AID 1845221); note: nearly all actives have a fitted effect of over 65% in size; note: potency is the fitted concentration of half-maximal effect;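 for activity change, negative = thiol reactive: series mostly up to about 54 µM; thiol-reactive compounds lower the probe fluorescence signal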
In short: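 A multi-concentration qHTS design tested compounds against 4 uM MSTI, pH 7.4 phosphate-buffered saline. Plates were protected from light for 1 h at room temperature before imaging fluorescence.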

[5] = test system: Nanoluciferase (engineered Oplophorus gracilirostris luciferase); test: Primary Nanoluciferase (NLuc) qHTS assay for identification of artifact compounds. (AID 1845222); note: series mostly up to about 54 µM
In short: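 Compounds are pinned into diluted (1:55) conditioned medium of NLuc-expressing S16 cells and held 15 min at room temperature protected from light. Nano-Glo substrate follows, and luminescence is read 5 min later.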

Chain of Glutathione peroxidase 1 (Homo sapiens) (P07203 whole entry, looked up): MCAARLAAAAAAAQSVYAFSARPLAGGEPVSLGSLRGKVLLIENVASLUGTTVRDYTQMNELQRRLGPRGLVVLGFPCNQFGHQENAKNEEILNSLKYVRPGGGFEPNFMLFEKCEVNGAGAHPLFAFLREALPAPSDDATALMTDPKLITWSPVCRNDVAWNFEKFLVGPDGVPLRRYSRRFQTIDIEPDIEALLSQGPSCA
Chain of Phospholipid hydroperoxide glutathione peroxidase GPX4 (Homo sapiens) (P36969 whole entry, looked up): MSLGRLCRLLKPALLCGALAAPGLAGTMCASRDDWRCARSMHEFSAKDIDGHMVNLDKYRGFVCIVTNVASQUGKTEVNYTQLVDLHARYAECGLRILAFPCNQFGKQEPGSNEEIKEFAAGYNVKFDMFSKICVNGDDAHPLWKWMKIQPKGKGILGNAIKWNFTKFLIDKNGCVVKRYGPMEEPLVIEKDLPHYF

SMILES: CC(=O)N[C@@H](CC(C)C)C(=O)N[C@@H](CCC(=O)O)C(=O)N[C@@H](CCC(=O)O)C(=O)N[C@@H](CC(=O)O)C(=O)Nc1ccc2c(C(F)(F)F)cc(=O)oc2c1 (Ac-LEED-{AFC})
- Potency [1]: 22.7 µM (active)
- Potency [2]: 20.2 µM (active)
- Potency [3]: inactive
- Potency [4]: inactive
- Potency [5]: inactive

SMILES: Nc1nonc1C(=Nc1ccc(F)c(Cl)c1)NO
- Potency [1]: inactive
- Potency [2]: inactive
- Potency [3]: inactive
- Potency [4]: inactive
- Potency [5]: inactive

SMILES: CC(C)Nc1cc(-c2c[nH]c(C(=O)N[C@H](CO)c3cccc(Cl)c3)c2)c(Cl)cn1
- Potency [1]: inactive
- Potency [2]: inactive
- Potency [3]: inactive
- Potency [4]: inactive
- Potency [5]: inactive

SMILES: COc1ccc(C(OC2OC(CO)C(O)C(O)C2O)C(C)O)cc1 (stereo not given)
- Potency [1]: inactive
- Potency [2]: inactive
- Potency [3]: inactive
- Potency [4]: 14.7 µM (active)
- Potency [5]: inactive

SMILES: CCCCCCc1cccc(NC(=O)[C@H](N)CCP(=O)(O)O)c1
- Potency [1]: inactive
- Potency [2]: inactive
- activity change, negative = inhibition [3]: 2.4% [at 11.6 µM]
- activity change, negative = thiol reactive [4]: 1.56% [at 11.5 µM]
- activity, negative = inhibition [5]: 4.9% [at 11.6 µM]

SMILES: COc1ccc(C[C@H](N)C(=O)N[C@H]2[C@@H](O)[C@H](n3cnc4c(N(C)C)ncnc43)O[C@@H]2CO)cc1
- Potency [1]: inactive
- Potency [2]: inactive
- Potency [3]: inactive
- Potency [4]: inactive
- Potency [5]: inactive

SMILES: C[C@@]12C[C@]3(O)O[C@H](O1)[C@]1(COC(=O)c4ccccc4)[C@H]3C[C@@]12O[C@@H]1O[C@H](COC(=O)c2ccccc2)[C@@H](O)[C@H](O)[C@H]1O
- Potency [1]: inactive
- Potency [2]: inactive
- Potency [3]: inactive
- Potency [4]: inactive
- Potency [5]: inactive

SMILES: CC(=O)OC1C(O)C(C)=C(CCC(C)CC(=O)O)C2(C)CCCC(C)(C)C12 (stereo not given)
- Potency [1]: inactive
- Potency [2]: inactive
- Potency [3]: inactive
- Potency [4]: inactive
- Potency [5]: inactive

SMILES: O=c1ccn([C@@H]2O[C@H](CO)[C@@H](O)[C@H]2O)c(=O)[nH]1
- Potency [1]: inactive
- Potency [2]: inactive
- Potency [3]: inactive
- Potency [4]: inactive
- Potency [5]: inactive

SMILES: COc1ncc(-c2ccc3c(Nc4cc(Oc5cc(F)cc(F)c5)cc(C(=O)O)c4)c(S(=O)(=O)NC4CC4)cnc3c2)c(OC)n1
- Potency [1]: inactive
- Potency [2]: inactive
- Potency [3]: inactive
- Potency [4]: inactive
- Potency [5]: inactive
